Measured values reported in the OligoGym collection.

target: COX10; experiment: pooled miR-30 sensor sort-seq; sequence = guide strand; conditions: shRNA
Note: reference of the scale not given here.

Sequence	sensor-assay potency score (higher = more potent)
TGCAGTGGTACTTACAACCAGA	-1.05
TTGTTTAACTCTCCCACCCCGA	-0.416
TCTAGTTCTATCAATTCCTTTT	-0.971
TATTGTTAGAAGGACTATGGTT	-0.28

target: COX19; experiment: as above; conditions: shRNA

Sequence	sensor-assay potency score (higher = more potent)
TTCCACTAGTCAAGTCTCCAAA	-0.858
ATTATTGTTATGAAGACACTTC	0.267
TTCTGCACAAAGCATTTTCAAA	-1.5
TAGTCAAGTCTCCAAATCCCAG	-1.71
TAAAGCTTTTACATTCACCTAA	0.0153
ATCAATTTTCTCTCCATCCTGC	0.0848
TAAATATTCTTTTGATTCCTTT	-0.553
ATTGTTATGAAGACACTTCATG	-0.941
TATTGTTATGAAGACACTTCAT	0.108
ATGAATTTCTCTTTAAAGCTTT	-0.368
TTTTACATTCACCTAAGTGATC	-1.57
TTCACCTAAGTGATCCAGCGGG	-0.488

target: COX4I2; experiment: as above; conditions: shRNA

Sequence	sensor-assay potency score (higher = more potent)
TCTCATTGAACTGGAGCCGGTA	-1.09
TTGAGTTCTGTGCAGAAGGGCT	-0.914
TCAGCGTTGAGTTCTGTGCAGA	-0.281
TAGGGGGACATCTTCCCCCCAC	-1.04
TCCACCTTTCCTCAGCACCAAG	-2.06
TTCATGTCCAGCATGCGCTGCA	0.312
AAAGGTCTCATTGAACTGGAGC	-0.86
TGAAGAAGAAGACACAACCCAT	-0.804
TTCATCTCCGCAAAGGTCTCAT	-0.117
TTCTTCTCATAGTCCCAGCGGG	-0.678
TCGTCCGTCAAGGTGATCGGCT	-1.37
TTCCTCAGCACCAAGCTCCAGG	-0.515

target: COX6B2; experiment: as above; conditions: shRNA

Sequence	sensor-assay potency score (higher = more potent)
TTGATCTGCTCGTTCCAGCTCT	-0.259
TGATCTGCTCGTTCCAGCTCTC	-0.561
TACGGATCTGGTTCTGGCTGGG	-0.241
TAGTACTCGCAGGGCTGCGTGC	-1.22
TTCTTGATCTGCTCGTTCCAGC	-0.0146
TACACGCGGAAATAGTACTCGC	-0.697
TGGTAGTCCAGGAAGTTCTGGT	-0.611
TCCCGTTCTTGATCTGCTCGTT	-0.329
TTCCAGCTCTCCACCCAGCTGA	-0.84
TAGTCCAGGAAGTTCTGGTAGC	-0.67
TTACGGATCTGGTTCTGGCTGG	0.238
TCGTTCCAGCTCTCCACCCAGC	-1.49
